About 1,300 (0.68%) of roughly 190,000 compounds were called active. Shown is part of a subset that was picked to be rich in actives. A number with no mark means an inactive call. No stated cut-off is given here; in the data, active means inhibition above about 50%; inactive means the rest.
target: Mannose-6-phosphate isomerase (Homo sapiens) (UniProt P34949); test: MPI inhibition at elevated mannose 6-phosphate – biochemical, fluorescence intensity, high mannose 6-phosphate, primary screen (AID 1220); conditions: recombinant PMI enzyme, coupled fluorescence intensity; at 20 µM; stronger effect = higher value
Sequence (P34949 whole entry, looked up): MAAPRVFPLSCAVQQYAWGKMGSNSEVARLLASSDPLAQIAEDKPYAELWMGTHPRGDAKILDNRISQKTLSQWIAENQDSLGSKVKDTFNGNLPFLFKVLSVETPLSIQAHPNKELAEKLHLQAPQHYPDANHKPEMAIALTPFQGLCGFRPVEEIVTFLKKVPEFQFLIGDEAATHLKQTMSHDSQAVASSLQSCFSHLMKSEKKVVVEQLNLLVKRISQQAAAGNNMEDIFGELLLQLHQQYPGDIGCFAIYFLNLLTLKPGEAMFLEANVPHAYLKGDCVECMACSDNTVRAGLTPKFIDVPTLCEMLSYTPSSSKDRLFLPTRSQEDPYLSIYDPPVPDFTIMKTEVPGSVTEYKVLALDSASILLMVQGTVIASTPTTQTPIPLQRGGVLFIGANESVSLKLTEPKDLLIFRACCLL

Compound	inhibition
COc1ccc(-c2nc(C#N)c(N3CCN(c4cccc(Cl)c4)CC3)o2)cc1OC	4.2%
N#CC1=C(N)OC2=C(C(=O)CCC2)C1c1ccsc1 (stereo not given)	-1.2%
Nn1cnnc1N/N=C/c1cc([N+](=O)[O-])c(Cl)cc1Cl	-35.2%
COc1ccc(S(=O)(=O)Nc2ccc(O)c(Sc3ncn[nH]3)c2)cc1	13%
Cc1c(C(=O)NCC2CCCO2)oc2ccc(S(=O)(=O)N3CCCCC3)cc12 (stereo not given)	-6.8%
Cc1ccc2[nH]c3c(c2c1)CCC3=O	15.5%
CCN1C(=O)/C(=C/C=C2/Sc3ccc4ccccc4c3N2CCO)SC1=S	-5.4%
Cc1ccc2nc(C)/c(=N\O)c(C)nc2c1	2.2%
COc1cccc2c(=O)c(SC(F)(F)C(F)C(F)(F)F)c(C)[nH]c12 (stereo not given)	6.8%
CCCCCCN1C(=O)C(O)=C(C(C)=O)C1c1ccc(Cl)cc1 (stereo not given)	3.1%
COc1cc(/C=C2\SC(c3ccc(C)cc3)=NC2=O)ccc1O	9.3%
Cc1ccc(NC(=S)N2CCN(S(=O)(=O)c3c(F)cccc3F)CC2)cc1C	11.5%
CCOc1cc(/C=C2\C(=O)N(c3ccc(C(N)=O)cc3)N=C2C)ccc1OC(=O)c1cccs1	61.4% (active)
C=CCc1cc(/C=C2/NC(=S)NC2=O)cc(OC)c1O	15.3%
O=C(Nc1ccc(NC(=O)c2cccs2)cc1)c1cccnc1	-2.7%
COc1ccc(/C=C/C(=O)c2ccc(OC)cc2OC)c(OC)c1	9.4%
O=C(N/N=C/c1ccc(-c2ccccc2[N+](=O)[O-])o1)[C@H]1C[C@@H]1c1ccccc1	63.4% (active)
COc1ccc(OCCNc2cc(N3CCOCC3)ccc2[N+](=O)[O-])cc1	5.4%
Nc1c(C(=O)NCC2CCCO2)c2nc3ccccc3nc2n1-c1ccccc1 (stereo not given)	60.3% (active)
O=C(c1ccccc1F)N1CCN(c2ccc([N+](=O)[O-])c3cccnc23)CC1	58.4% (active)

Compound	inhibition
c1csc(C2Nc3cccc4cccc(c34)N2)c1	11.7%
CCOCCCNC(=S)Nc1cc(OCC)c(NC(=O)c2ccco2)cc1OCC	44.5%
Cc1ccc2nc(SC(C(=O)c3ccccc3)c3ccccc3)nc(C)c2c1 (stereo not given)	1.4%
COc1cc(OC)c2c(c1)OC(c1ccc(OC)c(OC)c1)C(O)C2=O (stereo not given)	1.6%
Cn1cc(C2N3CC4(C)CN2CC(C)(C3)C4=O)c2ccccc21 (stereo not given)	4.5%
NC(=O)COC(=O)c1cccc(NS(=O)(=O)/C=C/c2ccccc2)c1	4.6%
NC(=S)Nc1cc2ccccc2c2ccccc12	65.4% (active)
N#C/C(=C\c1ccc(N2CCOCC2)o1)c1nc2ccccc2[nH]1	45.8%
NC(=O)c1ccc(N2CCN(c3ccc(O)cc3)CC2)c([N+](=O)[O-])c1	55.2% (active)
Cc1cc(NC(=O)CCC(=O)N(CC(=O)NCC2CCCO2)Cc2ccc(F)cc2)no1 (stereo not given)	-6.3%
COC(=O)c1cc(=O)n(Cc2cccs2)c(=Nc2ccc(F)cc2)s1	-2%
COc1ccc(C(CC(=O)Nc2cc([N+](=O)[O-])ccc2OC)c2ccccc2)cc1 (stereo not given)	54.1% (active)
CCOC(=O)c1cnc(SC2CC(=O)N(c3ccc(C)cc3)C2=O)nc1N (stereo not given)	-5.1%
CCn1c2ccccc2c2nc3cc(C(=O)O)ccc3nc21	33.7%
CC1CCN(C(c2ccccc2)c2nnnn2C(C)(C)C)CC1 (stereo not given)	-19.6%
Cc1cc(NC(=O)CN2CCN(S(=O)(=O)c3ccc(Cl)cc3)CC2)no1	2.2%
CCC(Sc1ccc2nnc(-c3ccc(OC)c(OC)c3)n2n1)C(=O)O (stereo not given)	-19.3%
CC(=O)NC(CCS(C)(=O)=O)C(=O)Nc1ccccc1C (stereo not given)	3.2%
O=C(O)[C@@H]1[C@@H]2C[C@@H]2CN1c1ncccc1[N+](=O)[O-]	65.1% (active)
Cc1cccc(-c2n[nH]c(=S)n2C)c1	-8.8%

Compound	inhibition
Fc1ccccc1NC(=S)NCCc1ccccc1	-7.1%
Oc1ccc(/C=N/N=C/c2ccc(O)cc2)cc1	-2.8%
CCN(CC)c1ccc(/C=N/NC(=O)c2c[nH]c3ccccc23)cc1	21.6%
Cc1c(Nc2ncnc3nc[nH]c23)c(=O)n(-c2ccccc2)n1C	1.1%
C=CCSc1nnc(NC(=O)CSc2nc3ccccc3[nH]2)s1	4.3%
Cc1cccc(N=Cc2[nH]c3ccc(Br)c(Cl)c3c2O)c1	-1.9%
O=C(NCc1ccccc1)C1=C[C@H](c2ccc(C(F)(F)F)cc2)C[C@H](OCc2ccc(CO)cc2)O1	46.8%
Cc1ccc(C(=O)COC(=O)c2c(C)cc(=O)oc2C)cc1[N+](=O)[O-]	58.1% (active)
COc1cc(NC(=O)CSc2nc3ccccc3c(=O)n2C)ccc1NC(=O)c1ccco1	22.5%
C1CCCN(c2nc3nonc3nc2N2CCCCCC2)CC1	-3.2%
Cc1ccc(OCC(=O)c2cc(C)n(C3CC3)c2C)c([N+](=O)[O-])n1	10.6%
COc1ccccc1CNC(=O)Nc1cccs1	-15.1%
O=C(CSc1nnc(-c2ccc(Cl)s2)o1)N1CCOCC1	30.1%
COc1cccc(NC(=S)N(Cc2ccc(Cl)cc2)Cc2ccc(C(=O)O)cc2)c1	-30.6%
Nc1nonc1-n1nnc(C(=O)O)c1-c1cccs1	0.4%
COc1cc(C2C(C#N)=C(N)Oc3c2ccc2ccccc32)ccc1OCC(=O)Nc1cccc(C)c1 (stereo not given)	53.4% (active)
COc1ccc(N=C2C(=O)Nc3ccccc32)cc1	43%
CCn1nnnc1-c1ccc(OC)c(S(=O)(=O)Nc2ccc(C)c(C)c2)c1	-3.8%
Cc1cccc(NC(=O)NCC(F)(F)F)n1	-6.3%
N=C1S/C(=C\c2ccccc2F)C(=O)N1c1ccc(F)cc1	3.1%
